Source: PubChem BioAssay (National Center for Advancing Translational Sciences (NCATS))
VACV mCherry inh = inhibitors of vaccinia virus infection (mCherry reporter signal); Vaccinia virus mCherry reporter infection, fluorescence; Potency, µM (top dose mostly 36.5 µM), inactives show top-dose activity change, negative = inhibition, usual class: inhibitors; 310,000 tested, 0.63% active; calls by dose curve; tested in A549 cells; note: % is set by controls: 0 for no effect and ±100 for the full control effect; nearly all actives have a fitted effect of over 35% in size
AmpC inh no detg = AmpC beta-lactamase inhibition without detergent | AID 485341 | 330,000 tested, 0.52% active | Potency, µM (top dose mostly 57.1 µM), for inactives: at the highest dose activity change, negative = inhibition, actives largely listed as inhibitors | AmpC nitrocefin hydrolysis, absorbance 480 nm, 0.0001% Triton;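 note: plate controls were no compound for no effect and no enzyme for full effect; nearly all actives have a fitted effect of over 20% in size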
Target sequence (P00811 whole entry, looked up): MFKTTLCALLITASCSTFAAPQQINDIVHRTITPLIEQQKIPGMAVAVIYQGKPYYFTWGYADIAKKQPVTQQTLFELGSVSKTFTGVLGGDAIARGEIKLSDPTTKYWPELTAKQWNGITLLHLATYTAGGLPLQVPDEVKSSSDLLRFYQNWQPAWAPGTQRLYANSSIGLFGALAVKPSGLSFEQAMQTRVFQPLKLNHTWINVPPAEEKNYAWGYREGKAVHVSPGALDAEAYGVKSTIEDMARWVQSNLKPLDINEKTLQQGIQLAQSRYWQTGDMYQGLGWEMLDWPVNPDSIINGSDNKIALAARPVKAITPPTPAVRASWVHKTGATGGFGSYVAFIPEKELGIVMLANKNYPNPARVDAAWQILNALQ
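AmpC (5.3 nM in the dispensed reagent) in 20 mM phosphate pH 7.0 with 0.01% (detergent screen) or 0.0001% Triton X-100 was preincubated with compounds for 15 min at room temperature. Nitrocefin was then added from an 800 uM solution, and hydrolysis was followed at 480 nm.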
SARS PLP yeast = SARS-CoV PLP inhibition in yeast | S. cerevisiae expressing SARS-CoV PLpro, growth rescue | Potency, µM (doses to about 32.9 µM), for inactives: at the top dose activity, positive = growth rescue, most hits filed as activators | 330,000 tested, 0.19% active | AID 485353; calls by dose curve; note: 0% is about no effect; nearly all actives have a fitted effect of over 55% in size
VACV Venus inh = inhibitors of vaccinia virus (Venus reporter); 330,000 tested, 0.46% active; Potency, µM (doses to about 36.5 µM), without a hit: at the highest dose activity change, negative = inhibition, usual class: inhibitors; Vaccinia virus Venus reporter expression, fluorescence; calls by dose curve; tested in A549 cells; note: % is set by controls: 0 for no effect and ±100 for the full control effect; nearly all actives have a fitted effect of over 30% in size
AmpC inh detg = inhibitors of E. coli AmpC beta-lactamase with detergent | P00811 | AmpC hydrolysis of nitrocefin, absorbance 480 nm, 0.01% Triton | Potency, µM (top dose mostly 114 µM), inactives show top-dose activity change, negative = inhibition, usual class: inhibitors | 370,000 tested, 0.041% active | AID 485294;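 note: 0% = no-compound wells and -100% = no-enzyme wells; nearly all actives have a fitted effect of over 25% in size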
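AmpC (5.3 nM in the dispensed reagent) in 20 mM phosphate pH 7.0 with 0.01% (detergent screen) or 0.0001% Triton X-100 was preincubated with compounds for 15 min at room temperature. Nitrocefin was then added from an 800 uM solution, and hydrolysis was followed at 480 nm.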
AMA1 RON2 block = AMA1-RON2 (P. falciparum) interaction inhibition. AlphaScreen AMA1-biotinylated RON2 peptide binding. Potency, µM (series often up to 58.2 µM), for the others: at the top dose activity change, negative = inhibition, actives largely listed as inhibitors. 360,000 tested, 0.2% active;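 note: 0% = vehicle wells and -100% = peptide control; nearly all actives have a fitted effect of over 45% in size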
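AMA1 (3D7) with his tag at 25 nM final met compounds first, then biotinylated RON2 peptide at 25 nM; detection used donor plus acceptor beads, 10 µg/mL apiece, read by AlphaScreen after 30 min at room temperature.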
* hit, by the source's call; i = inactive; u = inconclusive; x = not tested or not shown; [ ] = remark or other dose. Shown are actives, neighbours in structure and some others; about 1.4% of the full set was active somewhere. Unless noted, calls come from the whole dose curve; as a rule, active = well fitted curve in the direction sought with a large enough effect; inconclusive = small, poorly fitted or top-dose-only effect, or another doubt; inactive = no such curve, though single readings can be large; an effect the other way counts as inactive or inconclusive. Potency is the fitted concentration of half-maximal effect.

SMILES	VACV mCherry inh	AmpC inh no detg	SARS PLP yeast	VACV Venus inh	AmpC inh detg	AMA1 RON2 block
COc1cc(-c2cc(C)c3c(OC)ccc(OC)c3n2)cc2c1OCCN(C(=O)C(C)c1n[nH]c(=O)c3ccccc13)C2 (stereo not drawn)	-11%	x	x	-4%	x	x
c1cncc(-c2nc(NCC3COc4ccccc4O3)c3ccccc3n2)c1 (stereo not drawn)	u	-1%	-22%	11µM*	3%	-5%
CCOC(=O)N1CCc2[nH]c3ccc(C)cc3c2C1	i	24%	1%	u	4%	40µM*
COc1ccc(/C=C/c2ccnc3ccccc23)c(OC)c1	-29%	x	x	2%	x	x
COc1ccc(NC(=S)N(CCc2c(C)[nH]c3ccc(C)cc23)Cc2ccco2)cc1	-28%	18µM*	-11%	u	u	20%
COC(=O)c1cc(CNC(=O)c2ccc3ncccc3c2)cc(NC(=O)c2ccccc2Cl)c1	-1%	x	x	-6%	x	x
COCC(=O)Nc1cc(C(=O)N2CCc3c([nH]c4ccccc34)C2)cc2nc(-c3ccccc3)n(C)c12	-11%	x	x	-6%	x	x
N#CCC(=O)Nc1ccc(C(=O)OCC(=O)N=c2sccn2Cc2ccccc2Cl)cc1	-17%	10µM*	3%	-9%	-14%	4%
CC(C)C[C@@H]1NC(=O)[C@H](Cc2ccc(O)cc2)NC(=O)c2cc([N+](=O)[O-])cc(I)c2NCCC[C@@H](C(N)=O)NC1=O	-13%	4µM*	13%	-5%	u	-1%
COCC(=O)Nc1cc(C(=O)N2CCc3sccc3C2)c2c(c1)nc(-c1ccncc1)n2C	-14%	x	x	-11%	x	x
CCc1ccc2nc(N3CCN(C(=O)c4ccccc4)CC3)sc2c1	-14%	x	x	-24%	0%	x
O=C(COC(=O)c1ccccc1)Nc1ncc([N+](=O)[O-])s1	-16%	-59%	-41%	-14%	x	-1%
Cc1ccc(C(=O)N/C(=C\c2ccccc2F)c2nc(=S)[nH][nH]2)cc1	u	25µM*	0%	1%	-2%	50%
CC(=Nc1ccccc1O)c1sc2ccccc2c1O	x	7.1µM*	-3%	x	-5%	65%
COCc1c(C(=O)NC2CCCC2)cnn1-c1nccc(-c2cccs2)n1	i	x	x	-8%	x	x
CN(CC(=O)NCCC1=CCCCC1)S(=O)(=O)c1ccc2c(c1)CCC(=O)N2	i	3.2µM*	2%	-9%	u	7%
C#CCN(C[C@@H]1[C@@H](OC(=O)NCc2ccc(OC)c(OC)c2)[C@@H](OC(=O)NCc2ccc(OC)c(OC)c2)Cn2c(=O)ccc(=O)n21)S(=O)(=O)c1ccc(C)cc1	u	x	x	u	x	-11%
O=S(=O)(/C=C/c1ccccc1)N1CCC(n2c(C3CCCO3)nc3cccnc32)CC1 (stereo not drawn)	1%	x	x	11%	x	x
CC(=O)O[C@H]1C(=O)[C@@]2(C)[C@H]([C@H](OC(=O)c3ccccc3)[C@]3(O)C[C@H](OC(=O)[C@H](O)C(NC(=O)c4ccccc4)c4ccccc4)C(C)=C1C3(C)C)[C@]1(OC(C)=O)CO[C@@H]1C[C@@H]2O (stereo partly drawn)	u	211%	0%	-25%	-7%	-5%
COc1cccc(CNC(=O)CN2C(=O)COc3ccc(S(=O)(=O)Nc4ccccc4)cc32)c1	-14%	x	x	-11%	-8%	x
CC(C)(CNC(=O)c1cnn(-c2nccc(-c3cccs3)n2)c1C1CC1)N1CCOCC1	-11%	x	x	-8%	x	x
CN(C)CCCN1c2ccccc2Sc2ccc(C(F)(F)F)cc21	u	78%	0%	u	-13%	-22%
Cc1cccc(-n2c(SCC(=O)Nc3ncc(Cl)cc3Cl)nc3ccccc32)c1	3.2µM*	-13%	-29%	-24%	0%	-13%[11.6 µM]
COc1ccccc1NC(=O)c1sc2ncn(Cc3ccc(C)cc3)c(=O)c2c1C	i	0.32µM*	-4%	-9%	-4%	-3%
CCN(CC)S(=O)(=O)c1cccc(NC(=O)COC(=O)c2n[nH]c(=O)c3ccccc23)c1	i	28µM*	0%	-1%	-12%	11%
Cc1nonc1C(=O)N/N=C/c1ccc(O)cc1O	8.9µM*	-8%	0%	u	-1%	-2%
COc1ncccc1C(=O)N1CCOc2ccc(C(O)C(c3ccccc3)c3ccccc3)cc2C1 (stereo not drawn)	-19%	x	x	-14%	x	x
